Source: PubChem BioAssay AID624330 (Southern Research Specialized Biocontainment Screening …, 2012)
Hit rate of the full screen: of about 340,000 compounds, about 2,100 (0.62%) were called active.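 The calls were made as follows: active = first-screen hits whose inhibition reached a set limit at any dose in the follow-up dose series; inconclusive = inhibition above the set first-screen limit but never retested; inactive = the rest.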 A selection follows. Results with a measured potency or affinity are listed apart.

target: Rac GTPase-activating protein 1 (Homo sapiens) (UniProt Q9H0H5); experiment: MgcRacGAP GTPase-activating activity inhibitors, confirmation, biochemical, ADP Hunter fluorescence, primary and confirmatory (AID 624330); settings: MgcRacGAP-stimulated Rac1 GTP hydrolysis, at 30 µM, hits give high values, GST-tagged Rac1 F28L mutant substrate;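 also: fluorescence reports GDP produced by GAP-driven GTP hydrolysis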
Sequence (Q9H0H5 whole entry, looked up): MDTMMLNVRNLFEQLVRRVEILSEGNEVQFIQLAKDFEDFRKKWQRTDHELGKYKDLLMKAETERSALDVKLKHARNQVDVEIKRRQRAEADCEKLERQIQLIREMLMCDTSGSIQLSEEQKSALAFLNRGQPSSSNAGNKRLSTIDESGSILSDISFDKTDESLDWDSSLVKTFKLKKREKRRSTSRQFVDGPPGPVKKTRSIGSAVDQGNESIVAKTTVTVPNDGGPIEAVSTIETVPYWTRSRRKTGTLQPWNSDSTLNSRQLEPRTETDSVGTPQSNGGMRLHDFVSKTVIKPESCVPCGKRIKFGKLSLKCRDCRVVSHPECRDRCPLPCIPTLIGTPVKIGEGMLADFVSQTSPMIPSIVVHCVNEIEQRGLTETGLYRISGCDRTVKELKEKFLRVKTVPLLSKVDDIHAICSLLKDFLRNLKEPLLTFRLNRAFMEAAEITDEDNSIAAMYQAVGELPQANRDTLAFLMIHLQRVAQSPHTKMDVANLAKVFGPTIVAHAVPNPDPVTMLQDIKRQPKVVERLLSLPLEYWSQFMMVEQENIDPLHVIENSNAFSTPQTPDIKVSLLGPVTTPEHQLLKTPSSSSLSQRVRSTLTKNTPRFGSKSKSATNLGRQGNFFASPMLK

inhibition, inactive:
CCN(CC)S(=O)(=O)c1ccc(OC)c(NC(=O)c2cn(CC)c3nc(C)ccc3c2=O)c1 7.32%, CCOC(=O)COc1cccc2c(=O)n(CC(N)=O)ccc12 3.81%, CCOc1ccc(/C=C2\NC(=S)NC2=O)cc1 -0.61%, COc1ccc(C=C2NC(=S)NC2=O)cc1 14.2%, CC(=O)Nc1ccc(OC(=O)c2ccc(Cl)cc2)cc1 -3.42%, COC(=O)Cc1ccc(NC(C)=O)cc1 3.66%, CCOC(=O)/C(=C/Nc1ccc(F)c(F)c1)[N+](=O)[O-] -8.37%, Cc1cc(C)c2[nH]c(=O)c(C(c3nnnn3C(C)(C)C)N3CCN(C(=O)c4ccco4)CC3)cc2c1 (stereo unspecified) 1.84%, CC(=O)c1ccc(N=Nc2ccc(N)cc2)cc1 0.6%, Cc1cc(N(C)C)ccc1N=Nc1ccc2ncccc2c1 3.61%, Nc1ccc(-c2cnc(-c3ccc(N)cc3)nc2)cc1 9.16%, CN(C)c1ccc(N=Nc2ccccc2Br)cc1 8.09%, Nc1ccc(Sc2ccc([N+](=O)[O-])cc2)cc1 7.67%, Nc1ccc(CCc2ccc(N)cc2)cc1 13.9%, Nc1ccc(-c2nnc(-c3ccc(N)cc3)o2)cc1 12.9%, Nc1ccc(SC(F)(F)F)cc1 -3.64%, Cc1ccccc1C(=O)OCC(=O)Nc1cccc(S(=O)(=O)N2CCCCC2)c1 11.7%, CN(C)S(=O)(=O)c1ccc(Cl)c(NC(=O)COc2ccccc2[N+](=O)[O-])c1 6.09%, CCN(CC1CCCO1)C(=O)c1cc(COc2ccc(OC)cc2Cl)on1 (stereo unspecified) -11.4%, C[C@H](CO)N1C[C@H](C)[C@@H](CN(C)C(=O)Nc2ccccc2)Oc2c(NS(=O)(=O)c3ccc(F)cc3)cccc2C1=O 3.18%, Cc1ccc(OCC(=O)Nc2ccc3oc(=O)ccc3c2)cc1 4.26%, O=C(Cc1ccsc1)N1CCN(S(=O)(=O)c2cccc(F)c2)CC1 -3.87%, CCN1CCN(CC(=O)N2c3ccccc3CC2C)CC1 (stereo unspecified) 22.6%, CC1Cc2ccccc2N1C(=O)CN1CCCCC1 (stereo unspecified) 2.91%, CN(Cc1cccc(F)c1)C(=O)C1CC(=O)N(c2ccc3c(c2)OCCO3)C1 (stereo unspecified) 4.27%, Cc1c(Cl)ccc(S(=O)(=O)N2CCN=C2c2ccccc2)c1Cl 4.68%, Cc1cc(Cl)cc2sc(NC(=O)C3CC3)nc12 5.72%, Cc1cc(Cl)cc2sc(NC(=O)c3ccco3)nc12 5.28%, C/C(O)=C\c1nc2ccccc2oc1=O 18.1%, CCS(=O)(=O)CCSc1nc2ccccc2o1 -5.63%, CCCCCN1C(C)=CC(=C(C#N)C#N)C=C1C 9.16%, Cc1cccc2sc(N(CCN(C)C)C(=O)c3ccc4ccccc4c3)nc12 5.08%, O=c1[nH]cc(S(=O)(=O)N2CCN(c3ccc(F)cc3)CC2)c(=O)[nH]1 2.66%, Cc1cc(C(=O)Nc2nccs2)c2cc(F)ccc2n1 4.04%, O=C(Nc1cccc(S(=O)(=O)N2CCCCC2)c1)c1ccco1 -7.5%, Cc1ccc(S(=O)(=O)N2CCCCC2)cc1NC(=O)c1ccco1 15.5%, Cc1ccc(S(=O)(=O)N2CCOCC2)cc1NC(=O)CNCc1ccccc1Cl 8.04%, O=C(COC(=O)c1ccco1)Nc1cccc(S(=O)(=O)N2CCCCC2)c1 0.12%, Cc1ccc(S(=O)(=O)N2CCOCC2)cc1C(=O)NCc1cccnc1 5.2%, O=C(CNCc1ccco1)Nc1cc(S(=O)(=O)N2CCOCC2)ccc1N1CCCC1 24.8%, COc1ccc(CNC(N)=O)cc1OC 5.81%, CN(C)S(=O)(=O)c1ccc(NC(=O)CN2C(=O)NC3(CCCC3)C2=O)cc1 4.79%, CCCN(C(=O)c1c(CC)noc1C)c1c(N)n(Cc2ccccc2)c(=O)[nH]c1=O 7.17%, CC1(NC(=O)N2CCCCC2)CCS(=O)(=O)C1 (stereo unspecified) 6.45%, O=C1CC(c2ccc(F)cc2)CC(O)=C1C=NCCN1CCNCC1 (stereo unspecified) 10.7%, COc1ccc(-c2csc3ncnc(N4CCN(c5ccccc5OC)CC4)c23)cc1 8.39%, O=C(OCC(=O)N1CCN(C(=O)c2ccco2)CC1)c1ccc(Cl)nc1 2.2%, COCCNC(=O)c1ccc(N2CC3CC(C2)c2cccc(=O)n2C3)c(NC(=O)c2cc(OC)cc(OC)c2)c1 (stereo unspecified) 10.3%, COc1ccc(CNC(=O)C2CCC(=O)N(CC3CCCCC3)C2)cc1 (stereo unspecified) 8.55%, O=C(NN1C(=O)c2ccccc2NC1c1ccc([N+](=O)[O-])o1)c1ccc(Br)cc1 (stereo unspecified) 5.26%, O=C(Cn1c(NCCO)nc2ccccc21)NCCc1ccccc1 0.41%, Nc1nnc(SCC(=O)N2CCN(c3ccccc3)CC2)s1 2.87%, Cc1nc(Cc2ccccc2)sc1CC#N -3.31%, CC(C)CC(NC(=O)C(Cc1ccc(OCc2ccccc2)cc1)NC(=O)OC(C)(C)C)C(N)=O (stereo unspecified) 10.6%, Cc1csc(NC(=O)CSc2nc(C)cs2)n1 3.74%, COc1ccc(CC(=O)Nc2nc(C)cs2)cc1 12%, COc1ccc(-n2nnnc2SCC(=O)N2CCN(C(=O)c3ccco3)CC2)cc1OC 7.68%, CCCCNC(=O)CSc1nc2ccccc2n1S(=O)(=O)c1ccc(Br)cc1 2.01%, Cc1n[nH]c(=O)n(N=Cc2cccs2)c1=O 7.77%, S=c1[nH]nc(-c2cc(-c3ccccc3)n[nH]2)n1/N=C/c1cccs1 16.3%, O=[N+]([O-])c1ccccc1/C=N/n1c(C(F)(F)F)n[nH]c1=S 16.4%, Cc1cc(C)n(/N=C/c2cccc(O)c2)c(=O)c1C(N)=O 10.6%, Cc1ccsc1/C=N/n1c(-c2cc(-c3ccccc3)n[nH]2)n[nH]c1=S 11.8%, Nc1nnnn1/N=C/c1cccc(O)c1 5.38%, Cc1ccc(-c2n[nH]c(=S)n2/N=C/c2sccc2C)cc1 5.68%, O=[N+]([O-])c1ccccc1/C=N/n1c(-c2ccccc2)n[nH]c1=S 16.3%, C#CCOCCOCCOCCNc1nc(N2CCN(C(=O)[C@H](CCCCN)n3cc(CN)nn3)CC2)nc(N2CCN(C(=O)[C@H](CCCN=C(N)N)n3cc(C(N)[C@H](C)CC)nn3)CC2)n1 (stereo partly specified) 7.55%, C/C(=N/OC(=O)c1ccccc1Br)c1ccc(C)cc1 6.4%, O=C(CN1CCCCCC1)Nc1cc([N+](=O)[O-])ccc1Cl 5.34%, Cc1cnc(NC(=O)c2cccc(S(=O)(=O)N3CCOCC3)c2)s1 1.86%, O=C(CCCOc1ccc(Cl)cc1Cl)N/N=C/c1ccc(Cl)cc1 10.9%, O=C1CC2(CCN(C(=O)c3ccccc3[N+](=O)[O-])CC2)Oc2ccccc21 -0.23%, CCOC(=O)c1ccc(N2C(=O)[C@@H](c3ccccc3)[C@H]2c2ccccc2)cc1 -2.09%, S=c1[nH]nc(-c2cc(-c3ccccc3)n[nH]2)n1/N=C/c1ccc(Br)s1 20.5%, S=c1[nH]nc(-c2ccccn2)n1/N=C/c1ccc(Br)s1 18.4%, CCCOc1cccc(/C=N/NC(=O)c2csc(C)c2C)c1 4.91%, CCOC(=O)N1CCN(CCc2ccccc2)CC1 7.1%, CC(C)[C@H](NC(=O)c1ccc(Cl)cc1)C(=O)Nc1cccc(S(=O)(=O)N2CCOCC2)c1 12.2%, O=C1ON=C(c2ccccc2)/C1=C/c1ccccc1 5.86%, CCOc1cc(/C=C2\C(=O)ON=C2c2ccccc2)ccc1OC 24.3%, O=C1ON=C(c2ccccc2)/C1=C/c1ccc(O)cc1 27.7%, COc1ccc(/C=C2\C(=O)ON=C2c2ccccc2)cc1OC 16.1%, CCOc1cc(/C=C2/C(=O)ON=C2C)cc(Br)c1O 29.1%, COc1ccc(/C=C2/C(=O)ON=C2c2ccccc2)cc1OC 15.4%, CN(C)c1cccc(NC(=O)CCc2ccccc2)c1 2.65%, C[C@H](CO)N1C[C@H](C)[C@H](CN(C)C(=O)CCC(F)(F)F)OCc2cnnn2CCCC1=O 6.43%, C=CCSc1nnc(-c2ccncc2)n1-c1ccc(OCC)cc1 6.74%, CC1CCN(S(=O)(=O)c2ccc(C(=O)NCc3cccnc3)cc2)CC1 -0.6%, C/C(CC(=O)Nc1cccc2c1CCCC2)=N\NC(=O)c1ccccc1N 5.83%, CC(C)(C)CC(=O)Nc1nnc(SCC(=O)NC2CCCC2)s1 4.93%, CC(C)OC(=O)c1c(NC(=O)c2cnn3c2NC(c2ccccc2)CC3C(F)(F)F)sc2c1CCCC2 (stereo unspecified) 10.2%, CCCCCC(=O)Nc1c2c(nc3ccccc13)CCC2 8.1%, O=C(CCCCCl)Nc1c2c(nc3ccccc13)CCC2 0.44%, Cc1ccccc1C(=O)Nc1c2c(nc3ccccc13)CCCC2 10.8%, O=C(Nc1c2c(nc3ccccc13)CCCC2)c1ccccc1Cl 2.57%, CCN1CCN(c2ccc(NC(=O)c3ccc(OC)c(S(=O)(=O)N4CCCC4)c3)cc2)CC1 4.33%
